D2 ag-1 – agonists of human D2 dopamine receptor. HEK293 T-REx D2 cells, calcium flux agonist mode. P14416. 340,000 compounds, 0.53% hits. activation, % at 2 µM;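 active means activation over 3 SD above normal in the single-dose calcium agonist read, cut at about 30% in these data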
Target sequence (P14416 whole entry, looked up): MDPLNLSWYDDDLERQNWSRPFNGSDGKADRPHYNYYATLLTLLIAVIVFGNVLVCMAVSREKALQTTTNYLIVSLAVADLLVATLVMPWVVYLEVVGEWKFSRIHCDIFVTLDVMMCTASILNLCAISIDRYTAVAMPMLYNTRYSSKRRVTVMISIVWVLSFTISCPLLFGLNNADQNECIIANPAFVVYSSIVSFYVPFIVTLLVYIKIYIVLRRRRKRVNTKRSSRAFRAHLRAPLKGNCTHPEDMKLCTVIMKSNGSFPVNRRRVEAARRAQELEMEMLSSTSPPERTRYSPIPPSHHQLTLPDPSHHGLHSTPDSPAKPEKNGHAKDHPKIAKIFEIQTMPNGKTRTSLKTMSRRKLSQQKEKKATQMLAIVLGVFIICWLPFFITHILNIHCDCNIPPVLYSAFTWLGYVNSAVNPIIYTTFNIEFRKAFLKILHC
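Calcium-flux readout, 1 cycle/sec over 180 s following compound pin transfer, in inducible HEK293 Trex D2 cells (force-coupled); dopamine controls included. Positive calcium responses during this window marked compounds as potential agonists.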
D2 PAM-1 – positive allosteric modulators of human D2 dopamine receptor. potentiation, % at 10 µM. P14416. HEK293 T-REx D2, calcium flux, EC20 dopamine potentiation. AID 485347. 340,000 compounds, 0.34% hits;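 active means potentiation over 3 SD above the plate norm, cut at about 30% in these data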
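Cells plated with tetracycline inducer and held overnight at 30 C; calcium dye loaded 30–90 min at room temperature; baseline taken, compound added and read 180 s; EC20 dopamine then added and read 180 s.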
D2 PAM-2 – human D2 receptor positive allosteric modulation; P14416; DiscoveRx D2 beta-arrestin cells, luminescence, 90 min; 100% = 57 uM dopamine signal; potentiation, % (concentration not given with the values); 360,000 compounds, 0.23% hits; in the data active means potentiation above about 50%; inconclusive means mostly about 30% to 49%
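D2 cells co-treated with compound plus 50 nM dopamine (EC20) for 90 min at 37 deg C to detect potentiation. Beta-arrestin recruitment was read as enzyme-fragment luminescence after 1 h at ambient temperature. Full response was set by 57 uM dopamine.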
D2 ag-2 – activates the human D2 dopamine receptor; DiscoveRx PathHunter D2 beta-arrestin, luminescence, 90 min; 100% = 57 uM dopamine signal; 360,000 compounds, 0.084% hits; activation, % (test concentration not listed); P14416; in the data active means activation above about 40%; inconclusive means between about 15% and that limit
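Agonist mode: compounds alone added to overnight-plated D2 PathHunter cells for 90 min at 37 C, with 57 uM final dopamine (EC100) defining full response. Beta-arrestin recruitment detected by chemiluminescent reagent, read after 1 h at ambient temperature.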
D2 antagonist – D2 dopamine receptor (human) antagonism; P14416; 340,000 compounds, 2% hits; AID 485344; HEK293 TREx D2 cells, calcium flux, dopamine EC80; inhibition, % at 10 µM; in the data active means inhibition above about 30%; inactive means below that, where a call was filed
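In this primary screen, negative modulation is detected by tracking calcium flux after an EC80 dopamine challenge in inducible HEK293 T-REx D2 cells preexposed to test compound for 180 s.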
LDHA block – LDHA (human) enzyme inhibition; 480,000 compounds, 0.15% hits; AID 1347041; purified LDHA, NADH/diaphorase-resazurin fluorescence; active compounds read low; P00338; activity change, % (values are at about 110 or 230 µM); in the data active means activity change below about -30%; inconclusive means mostly about -25% to -30%
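Enzyme activity of human lactate dehydrogenase 5 (2 nM; 0.06 mM NADH, 0.2 mM pyruvate, 5 min, RT) is measured via a resazurin/diaphorase fluorescence readout of residual NADH.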
Large screens that a line does not name were inactive; ! = a repeat was not active. The list is not random: actives were taken first. Their share in the collection is about 2.1%.

O=S(=O)(c1cc(Cl)ccc1Cl)N1CCN(C/C=C/c2ccccc2)CC1	none (no result: D2 ag-1, D2 PAM-1, D2 PAM-2, D2 ag-2, D2 antagonist)
Cc1ccc(-n2c(SCC(N)=O)nnc2-c2cnccn2)cc1	none
Clc1ccc(CN2C3=NCCCN3c3ccccc32)cc1Cl	D2 antagonist 76
CC(=O)N1CCC2(CC1)OC(=O)C(C)=C2C(=O)NCCN1CCCCCC1	none (no result: D2 ag-1, D2 PAM-1, D2 PAM-2, D2 ag-2, D2 antagonist)
CN(CCOc1cccc(C(F)(F)F)c1)Cc1ccccc1	none (no result: D2 ag-1, D2 PAM-1, D2 antagonist)
OCCC1CN(Cc2cccn2-c2ncccn2)CCN1Cc1ccccc1 (stereo not drawn)	D2 antagonist 30.6
Cn1c(SCc2ccccc2)nnc1-c1cnccn1	D2 antagonist 37
COc1cc(NC(=O)Nc2nc(C(N)C3CCCCC3)cs2)cc(OC)c1OC (stereo not drawn)	D2 PAM-2 inconclusive, D2 ag-2 109 (no result: D2 ag-1, D2 PAM-1, D2 antagonist)
Cc1cc(C(=O)OC(C)C(=O)Nc2ccccc2F)c(C)o1 (stereo not drawn)	none (no result: D2 ag-1, D2 PAM-1, D2 PAM-2, D2 ag-2, D2 antagonist)
O=C(COC(=O)c1cc(-c2cccs2)nn1-c1ccccc1)Nc1ccc(Cl)c([N+](=O)[O-])c1	D2 antagonist 43.9
O=C1N=C(N2CCOCC2)S/C1=C/c1cccs1	none
COc1cc(C(=O)O)nc2ccc([N+](=O)[O-])cc12	D2 antagonist 38
c1ccc(OCCN2CCN(C(c3ccccc3)c3ccccc3)CC2)cc1	D2 antagonist 46.0
COc1ccc(CNC(=O)c2nc(-c3ccc4cc[nH]c4c3)no2)cc1	none (no result: D2 ag-1, D2 PAM-1, D2 PAM-2, D2 ag-2, D2 antagonist)
Cc1cc(=O)n(CC(C)O)c(O)c1C#N (stereo not drawn)	D2 PAM-2 62
COc1cccc(/C=N/Nc2ccc(C(=O)O)cc2)c1O	D2 PAM-2 79
Cc1nn2c(N3CCOCC3)cc(C(C)(C)C)nc2c1-c1ccc(Cl)cc1	none
CCOC(=O)C1CCN(CCCSc2ccc(Cl)cc2)CC1	D2 antagonist 46
Cc1ccc2[nH]c3c(c2c1)CCCC3NCC12CC3CC(CC(C3)C1)C2 (stereo not drawn)	none (no result: D2 ag-1, D2 PAM-1, D2 PAM-2, D2 ag-2, D2 antagonist)
CC1=C(C(=O)Nc2ccccc2)C(c2ccc(C(C)(C)C)cc2)NC(=S)N1 (stereo not drawn)	none (no result: D2 ag-1, D2 PAM-1, D2 PAM-2, D2 ag-2, D2 antagonist)
COc1cccc(C(=O)NC2CC3CCCC(C2)N3Cc2ccc(C)cc2)c1 (stereo not drawn)	D2 antagonist 77
CCC(=O)Nc1ccc(NC(=O)c2oc3ccccc3c2C)cc1	none
CCC(NC(=O)C1CCN(C(=O)c2cccc3ccccc23)CC1)c1ccc(Cl)cc1 (stereo not drawn)	none (no result: D2 ag-1, D2 PAM-1, D2 PAM-2, D2 ag-2, D2 antagonist)
CCn1c(=O)c(CCC(=O)NCCN2CCOCC2)c(C)c2c(C)nn(-c3ccccc3)c21	none
O=C(NCC1CCCO1)/C(=C/c1ccccc1)NC(=O)c1ccccc1 (stereo not drawn)	none
CCOc1ccc(-c2nc(CNC(=O)Nc3cccc(OC)c3)c(C)o2)cc1	none (no result: D2 ag-1, D2 PAM-1, D2 PAM-2, D2 ag-2, D2 antagonist)
CC(C)CCC(CCNC1CCC(C)CC1)C1CCOC(C)(C)C1 (stereo not drawn)	none (no result: D2 ag-1, D2 PAM-1, D2 PAM-2, D2 ag-2, D2 antagonist)
COC(=O)c1ccc(CN2CCCCC2)cc1	D2 antagonist 35
O=C(NC1CCCCCCC1)c1n[nH]c(=O)c2ccccc12	none (no result: D2 ag-1, D2 PAM-1, D2 PAM-2, D2 ag-2, D2 antagonist)
O=C(CCc1ccccc1)NNC(=O)Nc1ccccc1	D2 antagonist 44
Cc1ccc(-c2cc(C(=O)N3CCN(Cc4ccncc4)CC3)c3ccccc3n2)o1	none (no result: D2 ag-1, D2 PAM-1, D2 PAM-2, D2 ag-2, D2 antagonist)
OCCC1CN(Cc2ccccc2O)CCN1CCCc1ccccc1 (stereo not drawn)	none
Cc1oc(C(C)(C)C)cc1C(=O)NC1CCN(Cc2ccccc2)CC1	D2 antagonist 85
CC(C)N(Cc1nc(-c2ccccc2)no1)C(=O)c1ccc([N+](=O)[O-])cc1	none
O=C(Nc1cccc(S(=O)(=O)NC2=NCCC2)c1)C1(c2ccc(Cl)cc2)CCCC1	none (no result: D2 ag-1, D2 PAM-1, D2 PAM-2, D2 ag-2, D2 antagonist)
COC(=O)CC[S+](=O)([O-])c1ccc(-n2cccc2/C=C2\NC(=O)N(CC(=O)Nc3ccc(C)cc3)C2=O)cc1	none (no result: D2 ag-1, D2 PAM-1, D2 PAM-2, D2 ag-2, D2 antagonist)
O=C(CSc1ccc(S(=O)(=O)N2CCCCC2)cn1)Nc1ccccc1Br	D2 ag-2 41
C#Cc1ccc(CN2CCN(CCCc3ccccc3)C(CCO)C2)cc1 (stereo not drawn)	D2 antagonist 74.7
O=C(Nc1nc(-c2ccc(S(=O)(=O)N3CCOCC3)cc2)cs1)c1ccccc1	D2 PAM-1 32.6, D2 PAM-2 inconclusive
CC(=O)Nc1ccc(Sc2ncccc2C(=O)Nc2ccc(F)cc2)cn1	D2 ag-1 33
Cc1ccc(C(=O)Sc2nc(C)cc(C)n2)cc1	none (no result: D2 ag-1, D2 PAM-1, D2 PAM-2, D2 ag-2, D2 antagonist)
CCc1ccc2c(CN3CCc4cc(OC)c(OC)cc4C3)cc(=O)oc2c1	D2 antagonist 32
O=C(O)c1ccccc1C(=O)NC1Cc2ccccc2C1	D2 ag-1 35
N#Cc1c(-c2ccccc2)cc(-c2cccs2)nc1SCCS(=O)Cc1ccccc1 (stereo not drawn)	none (no result: D2 ag-1, D2 PAM-1, D2 PAM-2, D2 ag-2, D2 antagonist)
CS(=O)(=O)c1ccc(Oc2ccc(-c3nnco3)cc2)c([N+](=O)[O-])c1	D2 PAM-1 41
CCOC(=O)C1CCN(CCC(=O)Nc2ccc(Cl)cc2)CC1	none

High-throughput results from PubChem BioAssay.
